From PubChem BioAssay (Tox21)
Values joined by “and” are separate entries in the source; they are usually repeats but may differ in a detail not shown here. Equal entries are not always repeated. Active and inactive are the calls of the source. Where a call stands in place of a potency, no number is given. The call rests on the fitted dose curve.

Molecular target: Muscarinic acetylcholine receptor M1 (Homo sapiens) (UniProt P11229)
Assay: Cholinergic receptor muscarinic 1 (CHRM1) small molecule agonists, cell-based qHTS assay (AID 1963589); further: nearly all actives have a fitted effect of over 35% in size
How it was run: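 qHTS, 15-point titration, 3 independent runs: compounds pin-transferred onto dye-loaded CHRM1-CHO cells (human M1), calcium fluorescence followed every second to detect agonism.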
Potency means the concentration at half of the fitted maximal effect.

Sequence of Muscarinic acetylcholine receptor M1 (Homo sapiens) (P11229 whole entry, looked up): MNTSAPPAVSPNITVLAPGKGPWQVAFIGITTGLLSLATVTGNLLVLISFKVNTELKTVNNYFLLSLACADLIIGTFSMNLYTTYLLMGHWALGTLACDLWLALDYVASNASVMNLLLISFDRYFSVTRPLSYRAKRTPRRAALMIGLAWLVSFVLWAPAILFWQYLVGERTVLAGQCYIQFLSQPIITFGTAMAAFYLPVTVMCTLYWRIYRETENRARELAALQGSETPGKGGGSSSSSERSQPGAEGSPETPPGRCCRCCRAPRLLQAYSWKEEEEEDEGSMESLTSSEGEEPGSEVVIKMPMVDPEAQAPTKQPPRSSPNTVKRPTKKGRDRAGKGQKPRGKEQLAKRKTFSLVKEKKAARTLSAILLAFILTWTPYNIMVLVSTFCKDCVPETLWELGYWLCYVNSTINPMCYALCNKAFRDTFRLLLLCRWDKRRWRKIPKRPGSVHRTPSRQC

For `CCCCCCCCCCCCCC(=O)OC(C)C`, the Potency was “inactive”.

With `O=c1[nH]c(=O)n([C@H]2C[C@H](O)[C@@H](CO)O2)cc1Br` the Potency was “inactive”.

`CCCCCCOC(C)=O` was tested, and the Potency was “inactive”.

`CN(C)CCOC(C)(c1ccccc1)c1ccccn1` (configuration not stated) was tested, and the Potency was “inactive”.

`CC(CCO)CC(C)(C)C` (configuration not stated) was tested, and the Potency was “inactive”.

For `CC1(C)CC(N=C=O)CC(C)(CN=C=O)C1` (configuration not stated), the Potency was “inactive”.

In the case of `CCOC(=O)C1OC1c1ccccc1` (configuration not stated), the Potency is reported as “inactive”.

In the case of `COCCOCCOC`, the Potency is reported as “inactive”.

For `C=C(C)C1CC=C(C)CC1` (configuration not stated), the Potency was “inactive”.

In the case of `O=C(O)c1ccccc1Nc1cccc(C(F)(F)F)c1`, the Potency is reported as “inactive”.

For `CCC(=O)/C=C/C1C(C)=CCCC1(C)C` (configuration not stated), the Potency was “inactive”.

In the case of `CCOC(=O)/C=C\C(=O)OCC`, the Potency is reported as “inactive”.

In the case of `CCCCCCCCC`, the Potency is reported as “inactive”.

With `Nc1cccc(C(F)(F)F)c1` the Potency was “inactive”.

With `CCCN(CCC)C(=O)SCC` the Potency was “inactive”.

For `CCCCCCCCCCCCO`, the Potency was “inactive”.

In the case of `CCCCNC(=O)NS(=O)(=O)c1ccc(C)cc1`, the Potency is reported as “inactive”.

In the case of `CCOC(=O)NNc1nncc2ccccc12`, the Potency is reported as “inactive”.

For `Cc1ccc(C(C)C)c(O)c1`, the Potency was “inactive”.

`CC[Si](OC(C)=O)(OC(C)=O)OC(C)=O` was tested, and the Potency was “inactive”.

For `Nc1cc(Cl)c(N)c(Cl)c1`, the Potency was “inactive”.

In the case of `CCCCCCCCCCCC[N+](C)(C)C`, the Potency is reported as 27.5 µM (active) and 245 nM (active).

In the case of `CCCCCCc1ccc(O)cc1O`, the Potency is reported as “inactive”.

`OC[C@H]1O[C@@H](Oc2ccc(O)cc2)[C@H](O)[C@@H](O)[C@@H]1O` was tested, and the Potency was “inactive”.

For `C=C(C)C(=O)OCCCCCCCCCCCC`, the Potency was “inactive”.

`O=C(O)Cn1c(=O)n(Cc2ccc(Br)cc2F)c(=O)c2ccc(Cl)cc21` was tested, and the Potency was “inactive”.

In the case of `O=C1CCCCCCCCCCC1`, the Potency is reported as “inactive”.

For `Nc1cc(Cl)c(-c2cc(Cl)c(N)cc2Cl)cc1Cl`, the Potency was “inactive”.

For `C=C(C#N)C(=O)OCC`, the Potency was “inactive”.

With `CCCCOC(=O)COc1ccc(Cl)cc1Cl` the Potency was “inactive”.

In the case of `C=CCNC(N)=S`, the Potency is reported as “inactive”.

`Cc1ccc(N)c(S(=O)(=O)O)c1` was tested, and the Potency was “inactive”.

`CCCCCCCCCCO` was tested, and the Potency was “inactive”.

With `CC(=O)OCC(=O)[C@@]12N=C(C)O[C@@H]1C[C@H]1[C@@H]3CCC4=CC(=O)C=C[C@]4(C)[C@H]3[C@@H](O)C[C@@]12C` the Potency was “inactive”.

`CC(=O)CCc1ccccc1` was tested, and the Potency was “inactive”.

With `Brc1ccc(Oc2ccc(Br)cc2)cc1` the Potency was “inactive”.

With `C=C(C)C(N)=O` the Potency was “inactive”.

With `CCCCOCCO` the Potency was “inactive”.

In the case of `CCCC(O)C(CC)CO` (configuration not stated), the Potency is reported as “inactive”.

For `Cc1cccc2n[nH]nc12`, the Potency was “inactive”.

For `Cc1cccc(C)c1O`, the Potency was “inactive”.

With `NCCCCCCN` the Potency was “inactive”.

For `CCCOC(=O)c1cc(O)c(O)c(O)c1`, the Potency was “inactive”.

For `O=S(=O)(O)c1ccc2nc(-c3ccccc3)[nH]c2c1`, the Potency was “inactive”.

`COC(=O)c1cccnc1` was tested, and the Potency was “inactive”.

In the case of `CC(C)=CCC/C(C)=C/C=O`, the Potency is reported as “inactive”.

With `FC(F)(F)c1ccc(Cl)c(Cl)c1` the Potency was “inactive”.

With `C=CC(=O)OCCOCCOCCOCCOC(=O)C=C` the Potency was “inactive”.

In the case of `CCCCCCCC(=O)OC`, the Potency is reported as “inactive”.

For `O=S1(=O)CC=CC1`, the Potency was “inactive”.

For `Clc1cc(Cl)c(Cl)cc1Cl`, the Potency was “inactive”.

`CCC(C)C=O` (configuration not stated) was tested, and the Potency was “inactive”.

With `Cc1ccc(S(=O)(=O)O)cc1C` the Potency was “inactive”.

`OB(O)O` was tested, and the Potency was “inactive”.

For `CC(C)(C)[C@@H](O)[C@@H](Cc1ccc(Cl)cc1)n1cncn1`, the Potency was “inactive”.

With `CCCCC(CC)COC(=O)C(C#N)=C(c1ccccc1)c1ccccc1` (configuration not stated) the Potency was “inactive”.

`C=C(CC(=O)O)C(=O)O` was tested, and the Potency was “inactive”.

With `O=C(/C=C/C=C/c1ccc2c(c1)OCO2)N1CCCCC1` the Potency was “inactive”.

`CC(=O)Nc1ccc(C(=O)O)cc1` was tested, and the Potency was “inactive”.

For `c1ccc2cc(Nc3ccc(Nc4ccc5ccccc5c4)cc3)ccc2c1`, the Potency was “inactive”.

For `NCCN1CCNCC1`, the Potency was “inactive”.

For `CCCCNS(=O)(=O)c1ccccc1`, the Potency was “inactive”.

With `NC(=S)NNC(N)=S` the Potency was “inactive”.

With `COCCCN` the Potency was “inactive”.

In the case of `CC1(C)C(=O)N(Cl)C(=O)N1Cl`, the Potency is reported as “inactive”.

In the case of `Cc1ccc([N+](=O)[O-])cc1S(=O)(=O)O`, the Potency is reported as “inactive”.

With `CCCCCCCCC(=O)O` the Potency was “inactive”.

For `CN(C)C(=O)Nc1ccc(Cl)c(Cl)c1`, the Potency was “inactive”.

With `c1ccc2[nH]ccc2c1` the Potency was “inactive”.

With `CCCCCCCCCCCC(=O)OC` the Potency was “inactive”.

With `Cc1ccc(C)c(C)c1` the Potency was “inactive”.

With `[Na+]` the Potency was “inactive”.

`COCN(COC)c1nc(N(COC)COC)nc(N(COC)COC)n1` was tested, and the Potency was “inactive”.

`CCc1cccc(C)c1N` was tested, and the Potency was “inactive”.

With `Nc1ccc2c(O)cc(S(=O)(=O)O)cc2c1` the Potency was “inactive”.

With `COc1cc(NC(=O)CC(C)=O)c(OC)cc1Cl` the Potency was “inactive”.

With `COC(=O)c1ccc(C)cc1` the Potency was “inactive”.
